Several values for one entry are separate records, joined by “and”; a condition that tells them apart may be missing. Equal entries are not always repeated. Inconclusive results are not listed. Entries that show only a call come without a potency. More than one record can exist for a structure, and the calls need not agree. Activity calls are given as the source filed them. Unless noted, calls follow the shape of the dose curve; as a rule, active = well fitted curve in the direction sought with a large enough effect in the repeat runs; inconclusive = weak or mixed curves; inactive = no such curve, though single readings can be large; an effect the other way counts as inactive or inconclusive.
How the values were obtained:
[1] = molecular target: Acetylcholinesterase (Homo sapiens) (UniProt P22303); test: Acetylcholinesterase (AChE) small molecule antagonists: colormetric cell-based qHTS assay (AID 1347395; calls by dose curve; also: nearly all actives have a fitted effect of over 30% in size; also: potency is read from the fitted curve at half-maximal effect)
Sequence of Acetylcholinesterase (Homo sapiens) (P22303 whole entry, looked up): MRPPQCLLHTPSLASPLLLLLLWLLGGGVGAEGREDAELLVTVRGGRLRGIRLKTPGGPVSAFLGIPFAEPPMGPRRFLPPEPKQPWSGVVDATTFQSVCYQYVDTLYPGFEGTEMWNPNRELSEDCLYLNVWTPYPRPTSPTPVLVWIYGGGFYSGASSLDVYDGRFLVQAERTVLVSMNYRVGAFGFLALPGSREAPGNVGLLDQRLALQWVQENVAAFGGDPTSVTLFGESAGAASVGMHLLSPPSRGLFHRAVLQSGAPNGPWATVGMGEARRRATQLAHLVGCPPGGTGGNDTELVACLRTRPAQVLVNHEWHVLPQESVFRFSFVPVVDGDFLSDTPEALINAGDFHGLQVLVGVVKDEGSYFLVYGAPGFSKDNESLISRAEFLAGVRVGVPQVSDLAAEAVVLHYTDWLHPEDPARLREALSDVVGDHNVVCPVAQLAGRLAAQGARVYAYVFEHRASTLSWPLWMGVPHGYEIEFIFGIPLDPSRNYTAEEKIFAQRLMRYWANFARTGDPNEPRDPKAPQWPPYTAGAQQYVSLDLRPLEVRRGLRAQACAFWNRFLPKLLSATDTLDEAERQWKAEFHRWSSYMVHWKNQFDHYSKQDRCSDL
How it was run: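 Colorimetric readout: DTNB quantifies thiocholine from acetylthiocholine hydrolysed by endogenous AChE of SH-SY5Y cells (2,000/well, plated overnight). Compound pretreatment 30 min, substrate incubation 90 min, both 37 C.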

[2] = molecular target: Acetylcholinesterase (Homo sapiens) (UniProt P22303); test: Acetylcholinesterase (AChE) small molecule antagonists: enzyme-based qHTS assay (AID 1347397; calls by dose curve; also: nearly all actives have a fitted effect of over 55% in size); conditions: Potency: AChE enzyme activity inhibition
How it was run: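 Tox21 library chemicals are tested in qHTS format against recombinant human AChE. The enzyme, dispensed at 50 mU/mL, sits with compound for 30 min at room temperature. A DTNB–acetylthiocholine cocktail follows, and colour is read after 10 min.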

[3] = molecular target: Acetylcholinesterase (Homo sapiens) (UniProt P22303); test: Acetylcholinesterase (AChE) small molecule antagonists: enzyme-based qHTS assay with human liver microsomes (AID 1347399; calls by dose curve; also: nearly all actives have a fitted effect of over 60% in size; also: potency is read from the fitted curve at half-maximal effect); conditions: Potency: qHTS inhibition
How it was run: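 Recombinant human AChE (50 mU/mL in the enzyme mix) and human liver microsomes (0.25 mg/mL final) were preincubated with compound and NADPH (0.25 mg/mL final) for 30 min at 37 C. Acetylthiocholine/DTNB was then added; thiocholine was read colorimetrically after 10 min at room temperature.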

[4] = molecular target: Cytochrome P450 2D6 (Homo sapiens) (UniProt P10635); test: Cytochrome P450 Family 2 Subfamily D Member 6 (CYP2D6) small molecule antagonists: luciferase reporter qHTS assay (AID 1671196); also: nearly all actives have a fitted effect of over 50% in size; also: potency is read from the fitted curve at half-maximal effect
Sequence of Cytochrome P450 2D6 (Homo sapiens) (P10635 whole entry, looked up): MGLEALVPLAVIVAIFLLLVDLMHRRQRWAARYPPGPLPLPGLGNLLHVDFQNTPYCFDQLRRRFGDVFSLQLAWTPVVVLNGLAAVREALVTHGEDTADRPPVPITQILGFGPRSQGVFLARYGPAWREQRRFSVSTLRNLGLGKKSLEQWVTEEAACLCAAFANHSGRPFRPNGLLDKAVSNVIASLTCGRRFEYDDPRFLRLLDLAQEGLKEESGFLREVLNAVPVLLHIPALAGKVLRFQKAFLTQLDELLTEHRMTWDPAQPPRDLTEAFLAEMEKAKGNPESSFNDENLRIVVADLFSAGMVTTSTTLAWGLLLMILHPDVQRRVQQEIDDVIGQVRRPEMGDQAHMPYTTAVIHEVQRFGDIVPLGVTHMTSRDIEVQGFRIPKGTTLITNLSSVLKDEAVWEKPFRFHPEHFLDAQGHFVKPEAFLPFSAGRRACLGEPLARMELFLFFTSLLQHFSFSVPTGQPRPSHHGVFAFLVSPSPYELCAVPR
How it was run: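 Luminogenic proluciferin substrate, CYP2D6 enzyme; 10 min RT preincubation with compound, NADPH regeneration system added, 1 h RT. Stop/detection reagent, 20 min RT, luminescence read (RLU). Signal proportional to CYP activity.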

[5] = molecular target: Cytochrome P450 2C19 (Homo sapiens) (UniProt P33261); test: Cytochrome P450 Family 2 Subfamily C Member 19 (CYP2C19) small molecule antagonists: luciferase reporter qHTS assay (AID 1671197); also: nearly all actives have a fitted effect of over 65% in size; also: potency is read from the fitted curve at half-maximal effect
Sequence of Cytochrome P450 2C19 (Homo sapiens) (P33261 whole entry, looked up): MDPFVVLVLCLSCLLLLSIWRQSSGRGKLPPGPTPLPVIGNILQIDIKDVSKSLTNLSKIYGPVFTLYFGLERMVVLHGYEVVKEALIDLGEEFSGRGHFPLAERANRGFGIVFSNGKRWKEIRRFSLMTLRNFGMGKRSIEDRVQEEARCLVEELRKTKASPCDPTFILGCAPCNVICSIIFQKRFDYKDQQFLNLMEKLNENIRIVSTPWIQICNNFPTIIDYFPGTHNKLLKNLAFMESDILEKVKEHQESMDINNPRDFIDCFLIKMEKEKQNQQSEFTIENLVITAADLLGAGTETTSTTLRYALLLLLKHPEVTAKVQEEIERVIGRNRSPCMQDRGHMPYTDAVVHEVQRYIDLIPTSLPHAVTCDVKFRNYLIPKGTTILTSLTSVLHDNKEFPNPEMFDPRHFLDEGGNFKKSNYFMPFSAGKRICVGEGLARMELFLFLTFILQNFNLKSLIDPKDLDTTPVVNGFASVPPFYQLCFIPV
How it was run: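 Inhibition of CYP2C19 was scored from loss of luminescence in a P450-Glo proluciferin substrate assay, NADPH-started and run 1 h at 37C, with ketoconazole as positive control.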

[6] = molecular target: Cytochrome P450 1A2 (Homo sapiens) (UniProt P05177); test: Cytochrome P450 Family 1 Subfamily A Member 2 (CYP1A2) small molecule antagonists: luciferase reporter qHTS assay (AID 1671199); also: nearly all actives have a fitted effect of over 50% in size; also: potency is read from the fitted curve at half-maximal effect
Sequence of Cytochrome P450 1A2 (Homo sapiens) (P05177 whole entry, looked up): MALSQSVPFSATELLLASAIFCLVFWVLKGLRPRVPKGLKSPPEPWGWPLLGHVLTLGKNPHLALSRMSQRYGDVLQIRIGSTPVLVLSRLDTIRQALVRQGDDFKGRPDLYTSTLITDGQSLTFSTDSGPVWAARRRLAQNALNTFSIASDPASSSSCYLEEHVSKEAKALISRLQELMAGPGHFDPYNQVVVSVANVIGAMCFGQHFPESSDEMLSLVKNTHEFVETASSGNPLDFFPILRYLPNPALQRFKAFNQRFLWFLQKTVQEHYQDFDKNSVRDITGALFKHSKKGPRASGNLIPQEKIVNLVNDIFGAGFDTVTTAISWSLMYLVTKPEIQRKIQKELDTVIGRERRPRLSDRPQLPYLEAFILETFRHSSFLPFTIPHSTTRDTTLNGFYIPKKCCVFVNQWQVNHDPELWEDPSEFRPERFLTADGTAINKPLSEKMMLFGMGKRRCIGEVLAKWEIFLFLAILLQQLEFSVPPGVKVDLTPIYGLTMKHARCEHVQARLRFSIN
How it was run: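 Luminescence readout (relative luminescence units) after luciferin detection reagent, 20 min RT. Preceded by 1 h room-temperature CYP1A2 reaction with NADPH regeneration solution following 10 min compound preincubation with enzyme and proluciferin substrate. Furafylline positive control.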

[7] = molecular target: Voltage-gated inwardly rectifying potassium channel KCNH2 (Homo sapiens) (UniProt Q12809); test: Human Ether-a-go-go-Related Gene (hERG) channel small molecule antagonists: fluorescence cell-based qHTS assay (AID 1671200); also: nearly all actives have a fitted effect of over 50% in size; also: potency is read from the fitted curve at half-maximal effect
Sequence of Voltage-gated inwardly rectifying potassium channel KCNH2 (Homo sapiens) (Q12809 whole entry, looked up): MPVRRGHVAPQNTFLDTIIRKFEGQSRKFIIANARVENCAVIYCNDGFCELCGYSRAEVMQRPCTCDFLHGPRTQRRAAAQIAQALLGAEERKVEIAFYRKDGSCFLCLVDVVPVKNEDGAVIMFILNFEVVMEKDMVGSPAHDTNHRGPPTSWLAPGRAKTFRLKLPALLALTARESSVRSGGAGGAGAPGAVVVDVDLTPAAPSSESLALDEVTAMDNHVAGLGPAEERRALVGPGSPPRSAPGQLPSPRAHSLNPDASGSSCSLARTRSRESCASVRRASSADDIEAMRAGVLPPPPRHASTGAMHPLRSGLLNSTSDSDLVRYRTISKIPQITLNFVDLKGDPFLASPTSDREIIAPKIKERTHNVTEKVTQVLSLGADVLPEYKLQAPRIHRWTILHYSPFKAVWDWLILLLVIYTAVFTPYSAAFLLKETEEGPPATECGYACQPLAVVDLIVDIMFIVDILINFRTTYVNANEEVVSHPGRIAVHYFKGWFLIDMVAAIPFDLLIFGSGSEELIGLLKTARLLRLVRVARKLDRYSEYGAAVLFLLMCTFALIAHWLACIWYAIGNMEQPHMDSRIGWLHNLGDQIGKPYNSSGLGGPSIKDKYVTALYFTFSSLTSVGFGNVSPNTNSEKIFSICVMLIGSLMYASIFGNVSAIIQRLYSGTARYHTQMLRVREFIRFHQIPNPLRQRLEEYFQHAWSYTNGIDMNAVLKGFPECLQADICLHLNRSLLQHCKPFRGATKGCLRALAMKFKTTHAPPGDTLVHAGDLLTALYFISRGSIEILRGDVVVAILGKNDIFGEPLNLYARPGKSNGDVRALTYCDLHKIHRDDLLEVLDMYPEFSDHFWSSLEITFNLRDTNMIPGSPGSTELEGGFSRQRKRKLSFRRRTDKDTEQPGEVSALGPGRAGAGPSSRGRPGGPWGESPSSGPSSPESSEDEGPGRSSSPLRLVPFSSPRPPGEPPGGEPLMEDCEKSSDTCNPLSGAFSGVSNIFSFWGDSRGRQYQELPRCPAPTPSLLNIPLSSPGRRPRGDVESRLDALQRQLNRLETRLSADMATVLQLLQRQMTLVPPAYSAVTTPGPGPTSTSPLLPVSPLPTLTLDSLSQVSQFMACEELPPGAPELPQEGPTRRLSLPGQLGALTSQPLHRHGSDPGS
How it was run: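 Thallium flux as potassium surrogate: FluxOR II dye loaded 1 h at room temperature into hERG-expressing U2OS cells, then stimulus buffer added after 10 min. Kinetic 480 nm excitation/540 nm emission read, 2 min.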

[8] = molecular target: Cytochrome P450 3A4 (Homo sapiens) (UniProt P08684); test: Cytochrome P450 Family 3 Subfamily A Member 4 (CYP3A4) small molecule antagonists: luciferase reporter qHTS assay (AID 1671201); also: nearly all actives have a fitted effect of over 50% in size; also: potency is read from the fitted curve at half-maximal effect
Sequence of Cytochrome P450 3A4 (Homo sapiens) (P08684 whole entry, looked up): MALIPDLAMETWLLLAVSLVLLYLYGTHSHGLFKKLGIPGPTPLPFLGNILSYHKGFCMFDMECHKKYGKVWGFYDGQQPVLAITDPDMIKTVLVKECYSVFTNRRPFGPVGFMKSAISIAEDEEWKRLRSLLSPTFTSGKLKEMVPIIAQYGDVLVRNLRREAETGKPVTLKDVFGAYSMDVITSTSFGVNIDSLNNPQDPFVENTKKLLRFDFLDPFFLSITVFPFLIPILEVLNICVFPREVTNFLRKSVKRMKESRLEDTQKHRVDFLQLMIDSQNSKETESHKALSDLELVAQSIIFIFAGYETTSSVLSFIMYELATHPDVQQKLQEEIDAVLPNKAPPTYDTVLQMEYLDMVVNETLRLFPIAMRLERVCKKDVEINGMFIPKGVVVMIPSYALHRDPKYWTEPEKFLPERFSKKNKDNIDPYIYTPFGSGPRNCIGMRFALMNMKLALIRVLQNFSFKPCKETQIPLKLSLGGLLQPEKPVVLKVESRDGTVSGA
How it was run: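 Recombinant human CYP3A4 converts a proluciferin substrate to luciferin over 1 h at room temperature after NADPH regeneration solution is added (compound preincubated 10 min); detection reagent stops reaction, luminescence read 20 min later as relative units.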

[9] = molecular target: Acetylcholinesterase (Homo sapiens) (UniProt P22303); test: Acetylcholinesterase (AChE) small molecule antagonists: fluorescence cell-based qHTS assay (AID 1347398; calls by dose curve; also: nearly all actives have a fitted effect of over 50% in size); conditions: Potency: AChE activity
How it was run: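 Cellular AChE inhibition: SH-SY5Y cells treated with test chemical for 30 min at 37 C, then acetylthiocholine hydrolysis followed over 40 min at room temperature via thiocholine-reactive Thiolite Green fluorescence (490/520 nm).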

[10] = molecular target: Cytochrome P450 2C9 (Homo sapiens) (UniProt P11712); test: Cytochrome P450 Family 2 Subfamily C Member 9 (CYP2C9) small molecule antagonists: luciferase reporter qHTS assay (AID 1671198); also: nearly all actives have a fitted effect of over 50% in size; also: potency is read from the fitted curve at half-maximal effect
Sequence of Cytochrome P450 2C9 (Homo sapiens) (P11712 whole entry, looked up): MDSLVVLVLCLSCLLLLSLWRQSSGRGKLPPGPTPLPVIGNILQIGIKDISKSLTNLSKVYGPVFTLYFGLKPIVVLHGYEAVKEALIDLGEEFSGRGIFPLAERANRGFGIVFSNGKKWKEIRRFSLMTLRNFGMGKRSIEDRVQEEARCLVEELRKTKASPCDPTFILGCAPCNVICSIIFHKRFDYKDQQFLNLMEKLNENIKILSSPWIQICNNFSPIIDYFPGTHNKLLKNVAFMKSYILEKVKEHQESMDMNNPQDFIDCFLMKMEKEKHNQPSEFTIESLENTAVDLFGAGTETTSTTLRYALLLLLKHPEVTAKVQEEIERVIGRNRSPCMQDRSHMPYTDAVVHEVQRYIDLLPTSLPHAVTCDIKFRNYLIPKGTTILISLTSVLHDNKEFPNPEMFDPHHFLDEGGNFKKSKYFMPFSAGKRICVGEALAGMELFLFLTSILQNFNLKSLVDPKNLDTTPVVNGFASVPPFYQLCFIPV
How it was run: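 CYP2C9 activity was measured with a P450-Glo proluciferin substrate. Enzyme–substrate mix was held with compound for 10 min at room temperature, then NADPH regeneration solution was added for 1 h at 37C. Luciferin product was read as luminescence.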

Row | Compound | Potency [1] | Potency [2] | Potency [3] | Potency [4] | Potency [5] | Potency [6] | Potency [7] | Potency [8] | Potency [9] | Potency [10]
1 | CCCCNC(=O)n1c(NC(=O)OC)nc2ccccc21 | inactive | inactive | inactive | inactive | 79.3 µM (active) | 25.1 µM (active) and 28.3 µM (active) | inactive | inactive |  | 
2 | O=C1C=CC(=O)C=C1 | inactive |  | inactive | inactive | inactive | 40.1 µM (active) | inactive |  | inactive | inactive
3 | NCc1cccnc1 | inactive | inactive | inactive | inactive | 28.3 µM (active) and inactive | inactive | inactive | inactive |  | inactive
4 | Brc1ccc(Oc2cc(Br)c(Br)cc2Br)c(Br)c1 | inactive | inactive | inactive | 35.6 µM (active) and inactive | 1.78 µM (active) and 1.27 µM (active) | 31.7 µM (active) and 32 µM (active) | inactive | inactive |  | 31.7 µM (active) and 18 µM (active)
5 | OCC(O)CO | inactive | inactive | inactive | inactive | inactive | inactive | inactive |  |  | inactive
6 | C=C(C)C(=O)OCC1CO1 (centres undefined) | inactive |  | inactive | inactive | inactive | inactive | inactive | inactive | inactive | inactive
7 | Cc1cc(Cl)ccc1OCCCC(=O)O | inactive |  | inactive | inactive | 82.8 µM (active) and inactive | inactive | inactive | inactive | inactive | 
8 | Cc1ccc2c(c1N)C(=O)c1ccccc1C2=O | inactive |  | inactive | 702 nM (active) and 5.64 µM (active) | 2.8 µM (active) and 5.03 µM (active) | 443 nM (active) and 633 nM (active) | inactive | inactive | inactive | 2.22 µM (active) and 3.99 µM (active)
9 | O=Cc1ccco1 | inactive |  | inactive | inactive | inactive | inactive | inactive |  |  | inactive
10 | Oc1cc(Cl)ccc1Oc1ccc(Cl)cc1Cl | inactive |  | inactive | inactive | 459 nM (active) and 389 nM (active) | 30.1 µM (active) and 17.4 µM (active) | inactive | inactive |  | 
11 | N#CC(Br)Br | inactive |  | inactive | 31.5 µM (active) and inactive | inactive | inactive | inactive | inactive | inactive | inactive
12 | COc1ccc(C=O)cc1 | inactive |  | inactive | inactive | inactive | inactive | inactive | inactive | inactive | inactive
13 | Cc1ccccc1[N+](=O)[O-] | inactive |  | inactive | inactive | inactive | inactive | inactive | inactive |  | inactive
14 | CCCCCCOC(=O)c1ccccc1C(=O)OCCCCCC | inactive |  | inactive | inactive | 20.4 µM (active) and 7.96 µM (active) | 22.9 µM (active) and 10 µM (active) | inactive |  | inactive | 25.7 µM (active) and 7.96 µM (active)
15 | CCN(CC)C(=O)/C(Cl)=C(\C)OP(=O)(OC)OC |  |  | inactive | inactive | inactive | inactive and 39.9 µM (active) | inactive | inactive |  | inactive
16 | CCC(C)c1ccc(O)cc1 (centres undefined) | inactive |  | inactive | inactive | inactive | 35.9 µM (active) and 31.7 µM (active) | inactive |  | inactive | 
17 | O=[N+]([O-])c1c(Cl)c(Cl)c(Cl)c(Cl)c1Cl | 39.8 µM (active) and 31.7 µM (active) |  | inactive | 31.6 µM (active) and inactive | inactive | 8.9 µM (active) and 1.59 µM (active) | inactive |  |  | inactive
18 | ClC1C(Cl)C(Cl)C(Cl)C(Cl)C1Cl (centres undefined) |  |  |  | inactive and 39.9 µM (active) and 71 µM (active) |  |  | 39.7 µM (active) and inactive and 43.6 µM (active) |  |  | 32.4 µM (active) and 35.6 µM (active) and 31.7 µM (active)
19 | Clc1nc(Cl)nc(Cl)n1 | inactive |  | inactive | inactive | inactive | inactive | inactive | inactive |  | inactive
20 | c1ccc(P(c2ccccc2)c2ccccc2)cc1 | inactive |  | inactive |  | 10.2 µM (active) and 7.1 µM (active) | inactive |  |  | inactive | 12.9 µM (active) and 7.96 µM (active)

Row | Compound | Potency [1] | Potency [2] | Potency [3] | Potency [4] | Potency [5] | Potency [6] | Potency [7] | Potency [8] | Potency [9] | Potency [10]
21 | C=CCN(CC=C)C(=O)C(Cl)Cl | inactive |  | inactive | inactive | inactive | inactive | inactive |  |  | inactive
22 | CNC(=O)Oc1cccc2c1OC(C)(C)O2 | 1.04 µM (active) and 399 nM (active) |  | 10.4 µM (active) and 5.03 µM (active) | inactive | 36.9 µM (active) and 71 µM (active) | 35.6 µM (active) | inactive | inactive |  | 
23 | CN(C)C(=O)Nc1ccc(Cl)cc1 | inactive |  | inactive | 9.86 µM (active) | 7.83 µM (active) | 3.93 µM (active) and 3.99 µM (active) | inactive |  |  | inactive
24 | Cc1ccc(N)c(N)c1 | inactive |  | inactive | 3.57 µM (active) and 17.8 µM (active) | 17.9 µM (active) and 31.7 µM (active) | 5.66 µM (active) and 20 µM (active) | inactive | 31.8 µM (active) and 31.7 µM (active) | inactive | 35.7 µM (active) and 20 µM (active)
25 | N[C@@H](Cc1ccc(N(CCCl)CCCl)cc1)C(=O)O |  |  |  | 34.1 µM (active) and 34.7 µM (active) | 8.57 µM (active) and 17.4 µM (active) |  | inactive |  |  | 17.1 µM (active) and 27.5 µM (active)
26 | S=C1NCCN1 |  |  |  |  |  |  | inactive |  |  | 
27 | C=CCc1ccc(OC)cc1 | inactive |  | inactive | 5.47 µM (active) and inactive | inactive |  | inactive |  | inactive | inactive
28 | CCN(CC)C(=O)SCc1ccc(Cl)cc1 | inactive |  | inactive | inactive | 581 nM (active) and 564 nM (active) | 13 µM (active) and 15.9 µM (active) |  | inactive | inactive | 32.7 µM (active) and 25.2 µM (active)
29 | CC(C)(c1cc(Cl)c(O)c(Cl)c1)c1cc(Cl)c(O)c(Cl)c1 | inactive |  | inactive | inactive | 35.6 µM (active) and 28.3 µM (active) | inactive | inactive |  |  | 35.6 µM (active) and 31.7 µM (active)
30 | Oc1cc(Cl)ccc1Cl | inactive |  | inactive | inactive | inactive | 36.6 µM (active) and 31.7 µM (active) | inactive | inactive |  | inactive
31 | C#CCOS(=O)OC1CCCCC1Oc1ccc(C(C)(C)C)cc1 (centres undefined) | inactive |  | inactive | 22.5 µM (active) and 22.4 µM (active) | 895 nM (active) and 710 nM (active) | 8.95 µM (active) and 8.94 µM (active) |  | 1.59 µM (active) and 2.83 µM (active) |  | 503 nM (active) and 502 nM (active)
32 | CCCCCCCCOC(=O)c1ccccc1C(=O)OCCCCCCCC | inactive |  | inactive | inactive | 50.1 µM (active) and inactive |  | inactive |  |  | 14.2 µM (active)
33 | C=CC(=O)OCCO | inactive |  | inactive | inactive | inactive |  | inactive | inactive | inactive | inactive
34 | O=c1oc2ccccc2c(O)c1C(CC(O)c1ccc(-c2ccc(Br)cc2)cc1)c1ccccc1 (centres undefined) | inactive |  | inactive | inactive |  | inactive | inactive |  |  | 3.37 µM (active) and 3.47 µM (active)
35 | Nc1ccc(-c2ccc(N)c(N)c2)cc1N |  |  |  | 28.2 µM (active) | 19.9 µM (active) and 3.56 µM (active) | 35.5 µM (active) | inactive | 5.01 µM (active) and 2.83 µM (active) |  | 17.8 µM (active) and 2.83 µM (active)
36 | Nc1c(Cl)cc([N+](=O)[O-])cc1Cl | inactive |  | inactive | 35.8 µM (active) and inactive | 40.2 µM (active) and 56.4 µM (active) | 1.79 µM (active) and 2.52 µM (active) | inactive |  | inactive | inactive
37 | COc1ccc(C(CN(C)C)C2(O)CCCCC2)cc1 (centres undefined) |  |  |  |  |  |  | inactive |  |  | 
38 | C[C@]12CCC(=O)C[C@@H]1CC[C@@H]1[C@@H]2CC[C@]2(C)[C@@H](O)CC[C@@H]12 |  |  |  |  |  |  | 21.6 µM (active) |  |  | 
39 | Oc1c(Cl)c(Cl)c(Cl)c(Cl)c1Cl | inactive |  | inactive | inactive and 796 nM (active) | 34.9 µM (active) and 15.9 µM (active) and inactive | 62 µM (active) and 35.5 µM (active) and 79.6 µM (active) | inactive | inactive |  | 

— PubChem BioAssay (Tox21)
